Among all 85,000 compounds or so, about 5,100 (6%) were called active. This is one part of a sample in which actives are shown more often than they occur. Values without a mark were called inactive.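 Rule for the calls: active = viability at or below 40%; inactive = viability above 40%.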

The experiment can be described thus: H69AR cell viability reduction – human, 86K library, primary screen (AID 598).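 Note: multidrug resistant small cell line overexpressing MRP-1 efflux transporter; 100% = mean luminescence of untreated control wells.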 The settings on record: H69AR lung tumor viability, ATP luminescence, 72 h; at 10 µM; stronger effect = lower value.
The viability is a read-out of living cells in per cent, often relative to untreated cells. As to `O=C(CSc1nnnn1-c1ccccc1)NCc1ccco1`, the viability was 80%.
Consider `O=[N+]([O-])c1ccc(Oc2ccc(F)cc2Br)c2ccncc12`, for which the viability is 17.6% (active).
Turning to `O=C(CC1(O)C(=O)N(CN2CCOCC2)c2ccccc21)c1ccccc1` (stereo not drawn), the viability was 79.9%.
The result for `CS(=O)(=O)N(CC(=O)Nc1ccc(Cl)c(Cl)c1)C1CCCCC1` reads 16.6% (active); that for `CC(C)c1ccc(-c2noc(C3CCCN(S(C)(=O)=O)C3)n2)cc1` (stereo not drawn), 106%.
Next, `Cn1c(=O)c2c(nc(N3CCCCCC3)n2CC(O)COc2ccc(Cl)cc2)n(C)c1=O` (stereo not drawn): 28.2% (active); `O=C(Oc1ccccc1C(=S)N1CCCCC1)c1cc([N+](=O)[O-])cc([N+](=O)[O-])c1`: 94.3%; `NNC(=O)C1CCCn2c1nc1sc3c(c1c2=O)CCCC3` (stereo not drawn): 91.5%.
Next, `Cc1nn(-c2ccccc2)c2sc(C(=O)N(Cc3ccco3)C(C)C(=O)NC(C)(C)C)cc12` (stereo not drawn): 7.03% (active); `O=C(NCCCN1CCCCC1)c1ccc2c(c1)NC(=O)C(N1CCOCC1)S2` (stereo not drawn): 98.8%; `c1ccc(-n2nc3ccccc3n2)cc1`: 96%.
As to `O=C(NCc1cccnc1)c1cn(-c2ccccc2)nc1-c1cccs1`, the viability was 9.99% (active).
The result for `CCCc1nnc(NC(=O)c2cccs2)s1` reads 102%; that for `CCOc1cc(C(=O)Nc2c(C)ccc3nsnc23)cc(OCC)c1OCC`, 78.3%.
Take `COc1cccc(OCC(=O)Nc2ccccc2C(N)=O)c1`: the viability is 85.5%.
The result for `CCOC(=O)c1cnc(SCC(=O)Nc2ccccc2C(=O)OC)nc1N` reads 87.2%.
On to `Cc1cc(=O)[nH]c(SCc2cccc(F)c2)n1`, for which the viability was 106%.
The result for `CCOc1ccc(C2C(C(=O)O)c3ccccc3C(=O)N2CCN2CCOCC2)cc1` (stereo not drawn) reads 85.1%; that for `Cc1ccc2c(c1)N(CC(=O)N(Cc1ccccn1)Cc1ccco1)C(=O)C(C(C)C)O2` (stereo not drawn), 35% (active); that for `Cn1c2c(c(=O)n(C)c1=O)C(c1cccc([N+](=O)[O-])c1)Nc1ccccc1O2` (stereo not drawn), 88.5%.
The result for `c1nnc2c3c4c(sc3ncn12)CCC4` reads 39% (active); that for `Cc1onc(-c2ccccc2Cl)c1C(=O)OCC(=O)c1ccccc1`, 97%.
Next, `Cc1cc(Oc2ccccc2)nc(N2CCOCC2)n1`: 94.1%; `Cc1ccc(NC(=O)Nc2ccc3oc(C)nc3c2)cc1`: 74.5%; `Cc1ccc(OCC(=O)Nc2ccc(-c3nnc(-c4ccco4)o3)cc2)cc1`: 90.5%.
Take `COc1ccc(NC(=O)C(CC(C)C)NS(=O)(=O)c2ccc3c(c2)CCN3C(C)=O)cc1OC` (stereo not drawn): the viability was 90.6%.
For the molecule `Cc1ccc(CN2CCN(/N=C/c3ccco3)CC2)c(C)c1`, the viability was 106%.
As to `CC(=O)Nc1nonc1-c1nc2ccccc2n1Cc1ccccn1`, the viability was 84.4%.
Next, `O=C(CN1CCN(C(=O)c2ccco2)CC1)Nc1ccc(Cl)c(C(F)(F)F)c1`: 19.9% (active); `O=C(Cc1ccc(-n2c(=O)c3sccc3n(Cc3ccc(F)cc3)c2=O)cc1)NCc1ccco1`: 51%; `Cc1ccc(OCC(=O)N/N=C\c2ccco2)c(C)c1`: 93.4%.
With `COc1ccc(C(C)=O)cc1CN1C(=O)NC2(CCCCC2C)C1=O` (stereo not drawn), the viability was 93.7%.
The result for `CCOC(=O)c1[nH]c2c(c1C)C(=O)CC(c1ccc(N(C)C)cc1)C2` (stereo not drawn) reads 100%; that for `COc1ccc(OC)c(-n2cc3c(=O)n(C)c(=O)n(C)c3c2)c1`, 29.6% (active); that for `CC/S(CC1CC1(Cl)Cl)=N\S(=O)(=O)c1ccc(C)cc1` (stereo not drawn), 76.7%.
Next, `CCOc1cc(/C=N/O)cc(Br)c1OC`: 90.5%; `CCCCn1c(SCC(=O)N2CCC(C(=O)OCC)CC2)nc2cc(S(N)(=O)=O)ccc21`: 48.4%.
`CCOC(=O)N1CC=C2C(C#N)=C(N)C(C#N)(C#N)[C@H](c3cccs3)[C@H]2C1`: the viability is 61.6%.
The result for `COC(=O)Cn1nc(-c2ccccc2)c2cc(Cl)ccc21` reads 98.3%.
Next, `CC1CCc2c(nc3ncnn3c2Nc2ccc(OC(F)(F)F)cc2)C1` (stereo not drawn): 69.4%.
Regarding `Clc1ccc(-n2nnnc2-c2cnc(-c3ccccn3)nc2-c2cccs2)cc1`, the viability was 18.2% (active).
Next, `O=S(=O)(NCCc1ccccc1)c1ccccc1`: 103%; `Cc1ccoc1C(=O)Nc1cccc(Oc2ccccc2)c1`: 112%.
As to `O=C(CSCc1ccc(Cl)cc1)N1CCCCC1`, the viability is 93.6%.
As for `OC(COc1ccc2ccccc2c1)Cn1cncn1` (stereo not drawn), the viability is 88.4%.
The result for `Cc1ccccc1NC(=O)NCc1ccco1` reads 99.6%.
The result for `O=C(Cc1cccc2ccccc12)Nc1ccc2oc(-c3ccccc3)nc2c1` reads 59.7%.
In the case of `CCCCCCSc1nsc(N)n1`, the viability is 82.7%.
The result for `COc1cccc2cc(C(C)N(CCCN3CCOCC3)C(=O)Nc3ccc(Cl)cc3)oc12` (stereo not drawn) reads 31.7% (active).
Regarding `Cc1ccc(C(=O)Nc2ccccc2C(=O)NC2CCCCC2)cc1S(=O)(=O)N1CCOCC1`, the viability was 73%.
Next, `Cc1ccc(CN(C(=O)c2sc3ccccc3c2Cl)C2CCS(=O)(=O)C2)cc1` (stereo not drawn): 18.5% (active).
Next, `O=C(CC(NCCN1CCOCC1)C(=O)O)Nc1cccc(Cl)c1` (stereo not drawn): 94.2%; `Cc1cccc(N2CCN(S(=O)(=O)c3ccc4[nH]c(=O)c(=O)[nH]c4c3)CC2C)c1` (stereo not drawn): 98.9%.
The result for `CCN1CCCC1Cn1cnc2c([nH]c3cc(OC)ccc32)c1=O` (stereo not drawn) reads 79.9%; that for `Cc1coc2c(O)cc3c(c12)OC1(N2CCCCC2)C(=O)NCCCC31` (stereo not drawn), 1.27% (active); that for `CCOC(=O)c1cnc(SC)nc1Sc1ccc(Cl)cc1Cl`, 85.4%.
Regarding `Cc1ccccc1N1CCN(CCCOc2ccc3c(C)cc(=O)oc3c2)CC1`, the viability was 58.7%.
In the case of `O=C(NCCC1=CCCCC1)C1CCN(Cc2cnn(-c3ccccc3)c2-n2cccc2)CC1`, the viability was 26% (active).
Take `CCN(CC)Cc1cc(C(C)=O)ccc1O`: the viability is 98.5%.
Next, `CCOC(=O)c1ccccc1NS(=O)(=O)c1ccc(OC)cc1`: 18.2% (active); `CCN(CC)C(=O)CC1(c2ccccc2OC)CCOC(C(C)C)C1` (stereo not drawn): 86.8%.
The result for `CCCC(=O)Nc1ccc(Cl)c(NC(=O)c2ccc(Br)o2)c1` reads 28.2% (active); that for `CN=C1SC(CC(=O)Nc2ccc(C(=O)O)cc2)C(=O)N1C` (stereo not drawn), 97.5%.
